Source: PubChem BioAssay (NCI)
Where “and” joins values, the source holds several entries; their conditions need not be identical. Equal values may be shown once. Compounds without any hit were thinned out: in the full panel of roughly 83,000, 20% have a hit.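 The endpoint reported here, percent growth, reads 100 for growth as untreated, 0 for no net growth and -100 for all cells dead.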 Calls of active or inactive are those of the source. Rule for the calls: active = growth percent below 10; inactive = the rest.

Tests used:
Assay in all cases: NCI-60 one-dose screen, 48 h (100 = growth as untreated, 0 = no growth, -100 = all killed)
Settings in all cases: 10 µM unless noted
NCI-H23 lung = tested on: NCI-H23 lung
NCI-H226 lung = tested on: NCI-H226 lung
NCI-H322M lung = tested on: NCI-H322M lung
HOP-62 NSCLC = tested on: HOP-62 NSCLC
NCI-H460 lung = tested on: NCI-H460 lung
HOP-92 NSCLC = tested on: HOP-92 NSCLC
NCI-H522 lung = tested on: NCI-H522 lung
A549/ATCC NSCLC = tested on: A549/ATCC NSCLC
786-0 renal = tested on: 786-0 renal
COLO 205 colon = tested on: COLO 205 colon
DU-145 prostate = tested on: DU-145 prostate
K-562 leukemia = tested on: K-562 leukemia
MALME-3M melanoma = tested on: MALME-3M melanoma
MDA-MB-231 breast = tested on: MDA-MB-231 breast
RXF 393 renal = tested on: RXF 393 renal
SF-268 CNS = tested on: SF-268 CNS
SF-295 CNS = tested on: SF-295 CNS
SF-539 CNS = tested on: SF-539 CNS
UACC-257 melanoma = tested on: UACC-257 melanoma
M14 melanoma = tested on: M14 melanoma

| Compound | growth (NCI-H23 lung) | growth (NCI-H226 lung) | growth (NCI-H322M lung) | growth (HOP-62 NSCLC) | growth (NCI-H460 lung) | growth (HOP-92 NSCLC) | growth (NCI-H522 lung) | growth (A549/ATCC NSCLC) | growth (786-0 renal) | growth (COLO 205 colon) | growth (DU-145 prostate) | growth (K-562 leukemia) | growth (MALME-3M melanoma) | growth (MDA-MB-231 breast) | growth (RXF 393 renal) | growth (SF-268 CNS) | growth (SF-295 CNS) | growth (SF-539 CNS) | growth (UACC-257 melanoma) | growth (M14 melanoma) |
| --- | --- | --- | --- | --- | --- | --- | --- | --- | --- | --- | --- | --- | --- | --- | --- | --- | --- | --- | --- | --- |
| O=C(/C=C/c1ccc(F)cc1)Nc1ncc(Cc2ccc(F)cc2)s1 | 61.5% (inactive) | 70% (inactive) | 41.4% (inactive) | 39% (inactive) | 17% (inactive) | 71.5% (inactive) | 19.1% (inactive) | 38.1% (inactive) | 46.7% (inactive) | 23.8% (inactive) | 33% (inactive) | 14% (inactive) | 41.5% (inactive) | 75.7% (inactive) | 32.1% (inactive) | 52.3% (inactive) | 20.2% (inactive) | 22% (inactive) | 60.3% (inactive) | 19.9% (inactive) |
| CCOC(=O)CC1CSC(c2cccc(Cl)c2)=N1 (stereo not given) | 94.6% (inactive) | 113% (inactive) | 93.3% (inactive) | 111% (inactive) | 108% (inactive) | 119% (inactive) | 101% (inactive) | 95.3% (inactive) | 84.8% (inactive) | 120% (inactive) | 111% (inactive) | 92.9% (inactive) | 108% (inactive) | 105% (inactive) | 106% (inactive) | 101% (inactive) | 102% (inactive) | 114% (inactive) | 99.1% (inactive) | 101% (inactive) |
| Cc1ccc(NC(=O)N/C(N)=N/c2nc(=O)c3ccccc3s2)cc1 | 94.1% (inactive) | 91.3% (inactive) | 93.9% (inactive) | 91.7% (inactive) | 88.8% (inactive) | 86.4% (inactive) | 95.3% (inactive) | 103% (inactive) | 98.6% (inactive) | 103% (inactive) | 108% (inactive) | 57% (inactive) | 93.9% (inactive) | 86% (inactive) | 99% (inactive) | 102% (inactive) | 101% (inactive) | 95.5% (inactive) | 103% (inactive) | 92.4% (inactive) |
| N#Cc1cc(-c2ccnc(Nc3ccc(NC(=O)CCl)cc3)n2)ccc1N1CCCC1 | -31.3% (active) | -12.4% (active) | 53.4% (inactive) | -4.87% (active) | -35.9% (active) | 28.4% (inactive) | -41.3% (active) | -26.7% (active) | -14.6% (active) | -59.6% (active) | 17.1% (inactive) | 2.55% (active) | -68.5% (active) | -31.8% (active) | -79.3% (active) | -8.99% (active) | -26.9% (active) | -94.4% (active) | 3.7% (active) | -40.9% (active) |
| COc1ccc(/C=N\Nc2nc(SCC(C)C)nc(-c3ccc(OC)cc3)c2C#N)cc1 | 57.2% (inactive) | -14.8% (active) | 22.5% (inactive) | -2.99% (active) | -11.1% (active) | 15.1% (inactive) | 54% (inactive) | 11.4% (inactive) | -48.2% (active) | 50.1% (inactive) | 65.2% (inactive) | 74.6% (inactive) | 60.1% (inactive) | 43.5% (inactive) | 34.5% (inactive) | 50.9% (inactive) | -5.63% (active) | 52.6% (inactive) | 88.1% (inactive) | 77.6% (inactive) |
| COc1ccc(-c2[nH]c3ccccc3c2-c2ccc(OC)cc2)cc1 | 53% (inactive) | 112% (inactive) | 84.2% (inactive) | 51.9% (inactive) | 43.2% (inactive) | 42.6% (inactive) | 55.6% (inactive) | 75.7% (inactive) | 51.7% (inactive) | 75.3% (inactive) | -30.6% (active) | 3.69% (active) | 73.3% (inactive) | 52.6% (inactive) | 51.9% (inactive) | 61.4% (inactive) | 50.2% (inactive) | 45.3% (inactive) | 72% (inactive) | 34.9% (inactive) |
| NC1=CC(=O)c2cccnc2C1=O | -33.1% (active) | 59.2% (inactive) | 71.1% (inactive) | 14.6% (inactive) | -53.6% (active) | -31.3% (active) | -57.9% (active) | 26.6% (inactive) | 26.5% (inactive) | 76.7% (inactive) | -1.98% (active) | -48.4% (active) | -81.4% (active) | -13.5% (active) | 15.8% (inactive) | -0.409% (active) | 22.4% (inactive) | -89.2% (active) | -48.4% (active) | -88.6% (active) |
| COc1ccc2c(c1)c(C(=O)c1nc(-c3cn(C)c4ccccc34)no1)cn2C | 94.6% (inactive) | 83% (inactive) | 86.5% (inactive) | 92.5% (inactive) | 101% (inactive) | 110% (inactive) | 69.6% (inactive) | 90.7% (inactive) | 107% (inactive) | 97.7% (inactive) | 111% (inactive) | 72% (inactive) | 83.4% (inactive) | 104% (inactive) | 100% (inactive) | 103% (inactive) | 90% (inactive) | 97.2% (inactive) | 89% (inactive) | 104% (inactive) |
| Nc1nc(Nc2cccnc2)sc1C(=O)c1ccccc1F | 37.9% (inactive) | 24.4% (inactive) | 54.7% (inactive) | 21.2% (inactive) | 21.7% (inactive) | 51.8% (inactive) | 71.4% (inactive) | 27% (inactive) | 18.2% (inactive) | 20.5% (inactive) | 17.8% (inactive) | 66.5% (inactive) | 157% (inactive) | 83.1% (inactive) | -42% (active) | 20.8% (inactive) | 34.9% (inactive) | -3.32% (active) | 72.9% (inactive) | 59.2% (inactive) |
| CC(=O)Nc1c(I)c(NC(C)=O)c(I)c(C(=O)O)c1I | 110% (inactive) | 97.4% (inactive) and 113% (inactive) | 102% (inactive) and 101% (inactive) | 112% (inactive) and 97.9% (inactive) | 109% (inactive) and 103% (inactive) | 94.3% (inactive) | 102% (inactive) and 24.5% (inactive) | 105% (inactive) | 97.3% (inactive) and 114% (inactive) | 115% (inactive) and 119% (inactive) | 115% (inactive) and 142% (inactive) | 69.4% (inactive) | 93.7% (inactive) and 84.5% (inactive) | 105% (inactive) and 117% (inactive) | 113% (inactive) and 25.5% (inactive) | 107% (inactive) and 120% (inactive) | 90.4% (inactive) and 104% (inactive) | 99.3% (inactive) and 99.7% (inactive) | 105% (inactive) | 95.9% (inactive) and 104% (inactive) |
| CCOc1ccccc1NC(=O)c1cc2ccccc2cc1O | 16.4% (inactive) | 71.8% (inactive) | 84.1% (inactive) | 98.4% (inactive) | 26.9% (inactive) | 5.82% (active) | 12.9% (inactive) | 36.8% (inactive) | 70.7% (inactive) | 111% (inactive) | 78.5% (inactive) | 22.8% (inactive) | 49.8% (inactive) | 54.9% (inactive) | 63.2% (inactive) | 80.6% (inactive) | 106% (inactive) | 84.6% (inactive) | 54.2% (inactive) | 64.6% (inactive) |
| Clc1ccc2c(c1)N(c1ncnc3ccc(-c4cnc5[nH]ccc5c4)cc13)CC2 | 40.6% (inactive) | 40.9% (inactive) | 41.3% (inactive) | 13.8% (inactive) | 16.5% (inactive) | 14.8% (inactive) | 30.6% (inactive) | 21.4% (inactive) | 24.5% (inactive) | 45.1% (inactive) | 27.6% (inactive) | 5.53% (active) | 7.46% (active) | 35.6% (inactive) | 4.78% (active) | 39.8% (inactive) | 19.7% (inactive) | 27.5% (inactive) | 34.4% (inactive) | 8.89% (active) |
| CN1CCN(CCCN2c3ccccc3Sc3ccc(Cl)cc32)CC1 | 82.3% (inactive) and 86.4% (inactive) | 95.7% (inactive) and 95.1% (inactive) | 93.1% (inactive) | 90.4% (inactive) | 93.4% (inactive) and 96.9% (inactive) | 48.1% (inactive) and 29.4% (inactive) | 81.5% (inactive) and 92.9% (inactive) | 73.9% (inactive) and 80.4% (inactive) | 62.8% (inactive) and 72% (inactive) | 26.8% (inactive) | 91% (inactive) and 104% (inactive) | 42.3% (inactive) and 39.7% (inactive) | 91.6% (inactive) | 70.7% (inactive) and 55.1% (inactive) | 47% (inactive) and 63% (inactive) | 82.3% (inactive) and 88.2% (inactive) | 85.7% (inactive) and 82.5% (inactive) | 85.1% (inactive) | -34.7% (active) and 53.2% (inactive) | -53.2% (active) and 63.3% (inactive) |
